Measurements published in PubChem BioAssay (NCATS).
Results filed as inconclusive are left out. Calls of active or inactive are those of the source. Calls follow the shape of the dose curve; as a rule, active = well fitted curve in the direction sought with a large enough effect; inconclusive = small, poorly fitted or top-dose-only effect, or another doubt; inactive = no such curve, though single readings can be large; an effect the other way counts as inactive or inconclusive.

What was measured:
[1] = Cellular Toxicity (caspase-3) SK-N-SH (AID 661)
Outline: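 SK-N-SH human neuroblastoma cells (1500/well) were treated with compounds for 16 hr at 37 °C in complete medium; caspase 3/7 activity was read by Caspase-Glo luminescence. AC50 came from Hill fits of data normalized to DMSO and 10 uM staurosporine.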

[2] = Cellular Toxicity (caspase-3) H-4-II-E (AID 663);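 also: cells exposed to compound for 16 hr before readout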
Outline: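 Luminescence from caspase-cleaved aminoluciferin substrate, read 20 min after reagent addition, reports caspase 3/7 activation in rat H-4-II-E cells after 16 hr compound exposure. Normalized to DMSO (basal) and 100 uM tamoxifen (100%); AC50 from Hill fits.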

[3] = Cellular Toxicity (caspase-3) Hek293 (AID 664);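 also: cells exposed to compound for 16 h at 37 °C before readout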
Outline: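 HEK293 cells were exposed to compounds in complete medium for 16 hr at 37 °C, then caspase-3/7 activity was read by Caspase-Glo 3/7 luminescence after 20 min at room temperature. Data normalized to DMSO and 100 uM tamoxifen; AC50 from Hill fits.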

[4] = Cellular Toxicity (caspase-3) N2a (AID 665);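 also: compound exposure lasted 16 h at 37 °C before readout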
Outline: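 Mouse N2a neuroblastoma cells (1500/well) were treated with compounds for 16 h at 37 °C, then caspase-3/7 activity was read by Caspase-Glo luminescence after 1 h at room temperature. Data were normalized to DMSO and 10 uM staurosporine; AC50 from Hill fits.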

[5] = Cellular Toxicity (caspase-3) NIH 3T3 (AID 666)
Outline: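 Mouse NIH 3T3 fibroblasts (1000 cells/well) were treated with compound for 16 hr at 37°C in complete medium; caspase-3/7 activity was read by Caspase-Glo luminescence. Normalized to DMSO and 100 uM tamoxifen; AC50 from Hill fits.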

[6] = Cell Viability - LYMP2-001 (AID 921); settings: LYMP2-001 lymphoblastoid cell viability; also: potency is read from the fitted curve at half-maximal effect; nearly all actives have a fitted effect of over 70% in size
Outline: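 Human lymphoblastoid cells (Coriell), 2500 per well, were preincubated 5 hr at 37 C, then exposed to compounds in complete medium for 24 hr at 37 C. Cellular ATP was read by CellTiter-Glo luminescence; AC50 from Hill fits of concentration-response data.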

[7] = MultiTox-Fluor Cytotoxicity Assay - LYMP1-001 - Dead Cells (AID 946)
Outline: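 Cytotoxicity as increased dead-cell protease fluorescence (bis-AAF-R110, 485/520 nm), read 60 min after MultiTox-Fluor reagent. Human lymphoblastoid line exposed 16 h; Hill-fitted AC50, with DMSO as 0% and 15 uM tetraoctylammonium bromide as 100%.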

[8] = Cell Viability - LYMP1-002 - Assay at 16 hr (AID 948); settings: LYMP1-002 lymphoblastoid cell viability; also: potency is read from the fitted curve at half-maximal effect
Outline: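 Human lymphoblastoid cells (LYMP1-002), 2500/well, were preincubated 5 hr at 37 C, then exposed to compounds for 16 hr at 37 C in complete medium. Cellular ATP was read by CellTiter-Glo luminescence after 30 min at room temperature; AC50 from Hill fits.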

[9] = MultiTox-Fluor Cytotoxicity Assay - LYMP1-002 - Dead Cells (AID 960); also: nearly all actives have a fitted effect of over 60% in size
Outline: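 Human lymphoblastoid cells (LYMP1-002), 2500/well in complete medium, were exposed to compounds for 16 hr at 37 C. Dead-cell protease activity was read as bis-AAF-R110 fluorescence (Ex/Em 485/520), normalized to DMSO and 15 uM tetraoctylammonium bromide; AC50 from Hill fits.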

[10] = MultiTox-Fluor Cytotoxicity Assay - LYMP1-003 - Dead Cells (AID 961); also: nearly all actives have a fitted effect of over 70% in size
Outline: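 Dead-cell protease release, detected as bis-AAF-R110 fluorescence at 485/520 nm, was measured in LYMP1-003 cells after 16 h compound treatment at 37 C. AC50 values came from Hill-modeled qHTS curves normalized to DMSO (0%) and 15 uM tetraoctylammonium bromide (100%).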

[11] = MultiTox-Fluor Cytotoxicity Assay - LYMP1-003 - Live Cells (AID 962); settings: LYMP1-003 lymphoblastoid cells, MultiTox-Fluor live-cell protease fluorescence; also: potency is read from the fitted curve at half-maximal effect
Outline: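 LYMP1-003 human lymphoblastoid cells (2500/well) in complete medium were preincubated 5 hr at 37 C, then exposed to compounds for 16 hr at 37 C. Live-cell protease cleavage of GF-AFC read by fluorescence (Ex/Em 405/510); AC50 from Hill fits.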

[12] = Cell Viability - LYMP1-003 - Assay at 24 hr (AID 963); settings: LYMP1-003 lymphoblastoid cell viability; also: potency is read from the fitted curve at half-maximal effect
Outline: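 Human lymphoblastoid LYMP1-003 cells (2500/well) were rested 5 hr at 37 C, then exposed to compounds in complete medium for 24 hr at 37 C. Cellular ATP was quantified by CellTiter-Glo luminescence, and AC50 values came from Hill fits of concentration-response data.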

[13] = Cell Viability - LYMP1-003 - Assay at 40 hr (AID 964); settings: LYMP1-003 lymphoblastoid viability; also: potency is read from the fitted curve at half-maximal effect; nearly all actives have a fitted effect of over 60% in size
Outline: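 Human lymphoblastoid LYMP1-003 cells, 2500/well in complete medium, rested 5 hr at 37 C, then exposed to compounds for 40 hr at 37 C. Viability read as intracellular ATP by CellTiter-Glo luminescence; AC50 from Hill fits of concentration-response data.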

[14] = Cell Viability - LYMP2-003 (AID 965); settings: LYMP2-003 lymphoblastoid cell viability;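 also: potency is read from the fitted curve at half-maximal effect; cells exposed to compounds for 24 h before reading; nearly all actives have a fitted effect of over 50% in size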
Outline: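 Human lymphoblastoid cells (2500/well) were pre-incubated 5 hr at 37 C, then exposed to compounds over a concentration range for 24 hr at 37 C. Intracellular ATP was read by CellTiter-Glo luminescence; AC50 came from Hill-equation fits.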

[15] = Cell Viability - LYMP2-004 (AID 966); settings: LYMP2-004 lymphoblastoid cell viability, qHTS; also: potency is read from the fitted curve at half-maximal effect; nearly all actives have a fitted effect of over 65% in size
Outline: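 Human lymphoblastoid cells (2500/well) in complete medium were treated with compounds for 24 hr at 37 C, then intracellular ATP was measured by CellTiter-Glo luminescence. AC50 values came from Hill-equation fits of concentration-response data.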

[16] = Cell Viability - LYMP2-005 (AID 967); settings: LYMP2-005 lymphoblastoid cell viability; also: potency is read from the fitted curve at half-maximal effect
Outline: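 CellTiter-Glo luminescence (cellular ATP) read-out; LYMP2-005 lymphoblastoid cells, 2500/well, 5 h pre-incubation, then 24 h compound exposure at 37 C in complete medium. Tetraoctylammonium bromide positive control; AC50 by standard Hill fit.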

[17] = Cell Viability - LYMP2-009 (AID 968); settings: LYMP2-009 lymphoblastoid cell viability; also: potency is read from the fitted curve at half-maximal effect; nearly all actives have a fitted effect of over 55% in size
[18] = Cell Viability - LYMP2-011 (AID 969); settings: LYMP2-011 lymphoblastoid cells viability; also: potency is read from the fitted curve at half-maximal effect; nearly all actives have a fitted effect of over 60% in size
Outline: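 Human lymphoblastoid cells (2500/well) were plated in complete medium, preincubated 5 hr at 37 C, then exposed to compounds for 24 hr at 37 C. Intracellular ATP was read by CellTiter-Glo luminescence, and AC50 came from Hill-equation concentration-response fits.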

[19] = Cell Viability - LYMP2-013 (AID 970); settings: LYMP2-013 lymphoblastoid cells viability; also: potency is read from the fitted curve at half-maximal effect; nearly all actives have a fitted effect of over 55% in size
Outline: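 Human lymphoblastoid cells, 2500/well, were preincubated 5 hr at 37 C, then treated with compounds for 24 hr at 37 C in complete medium. Intracellular ATP was read by CellTiter-Glo luminescence; AC50 from Hill-equation fits of concentration-response data.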

[20] = Cell Viability - LYMP2-015 (AID 971); settings: LYMP2-015 lymphoblastoid cell viability; also: potency is read from the fitted curve at half-maximal effect; nearly all actives have a fitted effect of over 55% in size
Outline: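 Human lymphoblastoid cells (2500/well) in complete medium were preincubated 5 hr at 37 C, then compound-treated 24 hr at 37 C. Intracellular ATP was read by CellTiter-Glo luminescence after 30 min at room temperature; AC50 came from Hill-equation concentration-response fits.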

Measured: Potency

O=C1c2c(O)ccc([N+](=O)[O-])c2C(=O)c2c([N+](=O)[O-])ccc(O)c21
active: [6] 50.1 µM | [8] 39.8 µM | [11] 50.1 µM | [12] 39.8 µM | [13] 39.8 µM | [14] 31.6 µM | [15] 31.6 µM | [16] 39.8 µM | [17] 31.6 µM | [18] 39.8 µM | [19] 50.1 µM | [20] 31.6 µM
inactive: [1] | [2] | [3] | [4] | [5] | [7] | [9] | [10]
